Reference: PubChem BioAssay (NCATS)
Inconclusive results are not listed. Calls of active or inactive are those of the source. Calls follow the shape of the dose curve; as a rule, active = well fitted cell-killing curve with a large enough effect; inconclusive = small, poorly fitted or top-dose-only effect, or effect the other way; inactive = no such curve, though single readings can be large or run the other way.

assay: Quantitative High-Throughput drug screen in 47 multiple myeloma cell lines against the NCATS MIPE library collection: RPMI8226_ATCC cell viability assay (AID 1919871); settings: RPMI8226 myeloma viability, CellTiter-Glo ATP luminescence, 48 h; series mostly up to 45.8 µM; viability (% of control): at the top concentration; also: nearly all actives have a fitted effect of over 30% in size
Outline: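 Cells were exposed to library compounds for 48 hours, after which ATP was measured by CellTiter-Glo. Signal was taken as median relative luminescence units.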
Potency is read from the fitted curve at half-maximal effect.

Compound	Potency	viability (% of control)
COc1cc2nc(N3CCN(C(=O)C4COc5ccccc5O4)CC3)nc(N)c2cc1OC (stereo not drawn)	16.6 µM (active)	–
Cc1ccccc1N1C(=O)c2cc(S(N)(=O)=O)c(Cl)cc2NC1C (stereo not drawn)	7.43 µM (active)	–
COc1ccc2c(c1)c(CC(=O)O)c(C)n2C(=O)c1ccc(Cl)cc1	–	113% (inactive)
C[C@@H]1CC(=O)NN=C1c1ccc(NN=C(C#N)C#N)cc1	20.9 µM (active)	–
CC1(C)O[C@H]2CC(=O)OC[C@]23[C@H]2CC[C@@]4(C)[C@H](c5ccoc5)OC(=O)[C@H]5O[C@]54[C@]2(C)C(=O)C[C@@H]13	–	137% (inactive)
CN1CCN(C2=Nc3cc(Cl)ccc3Nc3ccccc32)CC1	–	95.6% (inactive)
CCC1(C)CC(=O)NC1=O (stereo not drawn)	–	122% (inactive)
CN(C)CCCN1c2ccccc2CCc2ccc(Cl)cc21	16.6 µM (active)	–
CC(=O)OCC(CCn1cnc2cnc(N)nc21)COC(C)=O	–	144% (inactive)
CN1CCC(=C2c3ccccc3CC(=O)c3sccc32)CC1	–	118% (inactive)
COc1ccccc1N1CCN(CC(O)COc2cccc3ccccc23)CC1 (stereo not drawn)	26.4 µM (active)	–
NC(=O)OCC(COC(N)=O)c1ccccc1	–	107% (inactive)
Nc1c2c(nc3ccccc13)CCCC2	1.32 µM (active)	–
NC12CC3CC(CC(C3)C1)C2	0.833 µM (active)	–
O=C1N(c2ccccc2)c2ccccc2C1(Cc1ccncc1)Cc1ccncc1	–	148% (inactive)
CCOC(=O)c1ncn2c1CN(C)C(=O)c1cc(F)ccc1-2	2.64 µM (active)	–
CCN1CCCC1CNC(=O)c1cc(S(=O)(=O)CC)c(N)cc1OC (stereo not drawn)	–	106% (inactive)
CN(C)C(=N)N=C(N)N	–	111% (inactive)
